Test results as given in PMC7862700, “An all-to-all approach to the identification of sequence-specific readers for epigenetic DNA modifications on cytosine”.

How the values were obtained:
Assay in all cases: DAPPL (digital affinity profiling via proximity ligation, sequencing); 10 mM Tris-HCl pH 7.5, 50 mM NaCl, 1 mM DTT, 4% glycerol, room temperature, 30 min; GST-TFs on glutathione beads, 16-mer random dsDNA library, 0.1% formaldehyde crosslink after washing; high values mean tight binding
Settings in all cases: protein: recombinant; tags: N-terminal GST; dsDNA, one strand shown
ETV1 = ETV1 (Homo sapiens, UniProt P50549 1-477)
ETV1, sequence (P50549 whole entry, the tested form may be a part): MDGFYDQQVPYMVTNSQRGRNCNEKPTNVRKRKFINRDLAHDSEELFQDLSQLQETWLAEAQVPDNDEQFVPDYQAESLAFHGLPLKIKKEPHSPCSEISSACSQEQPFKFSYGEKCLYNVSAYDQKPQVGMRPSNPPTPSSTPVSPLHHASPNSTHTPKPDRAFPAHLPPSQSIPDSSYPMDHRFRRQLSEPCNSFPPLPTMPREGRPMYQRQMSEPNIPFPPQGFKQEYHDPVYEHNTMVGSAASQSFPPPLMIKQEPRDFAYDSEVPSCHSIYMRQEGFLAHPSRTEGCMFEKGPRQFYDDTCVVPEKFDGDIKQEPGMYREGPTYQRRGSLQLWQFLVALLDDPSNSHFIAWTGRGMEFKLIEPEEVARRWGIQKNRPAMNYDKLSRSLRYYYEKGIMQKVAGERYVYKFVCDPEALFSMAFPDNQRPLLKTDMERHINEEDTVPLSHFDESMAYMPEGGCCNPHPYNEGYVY
Procedure, shortened: (§1)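 Human transcription factors carrying a GST fusion were produced in yeast, bound to glutathione beads, tagged with DNA barcodes and pooled together with a tag-only sample. Each pool was held with 200 nmole of a random double-stranded 16-mer DNA library in Tris/NaCl/DTT/glycerol buffer for 30 min at room temperature, then washed, crosslinked in 0.1% formaldehyde, proximity-ligated with BsaI/T4 ligase (1 h, 37 °C), PCR-amplified and sequenced on an Illumina NextSeq500. Binding signal is the read frequency of each hexamer for a given factor divided by its frequency in the tag-only sample.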

ERF = biological target: T1, ERF (Homo sapiens, UniProt P50548 1-548)
T1 sequence: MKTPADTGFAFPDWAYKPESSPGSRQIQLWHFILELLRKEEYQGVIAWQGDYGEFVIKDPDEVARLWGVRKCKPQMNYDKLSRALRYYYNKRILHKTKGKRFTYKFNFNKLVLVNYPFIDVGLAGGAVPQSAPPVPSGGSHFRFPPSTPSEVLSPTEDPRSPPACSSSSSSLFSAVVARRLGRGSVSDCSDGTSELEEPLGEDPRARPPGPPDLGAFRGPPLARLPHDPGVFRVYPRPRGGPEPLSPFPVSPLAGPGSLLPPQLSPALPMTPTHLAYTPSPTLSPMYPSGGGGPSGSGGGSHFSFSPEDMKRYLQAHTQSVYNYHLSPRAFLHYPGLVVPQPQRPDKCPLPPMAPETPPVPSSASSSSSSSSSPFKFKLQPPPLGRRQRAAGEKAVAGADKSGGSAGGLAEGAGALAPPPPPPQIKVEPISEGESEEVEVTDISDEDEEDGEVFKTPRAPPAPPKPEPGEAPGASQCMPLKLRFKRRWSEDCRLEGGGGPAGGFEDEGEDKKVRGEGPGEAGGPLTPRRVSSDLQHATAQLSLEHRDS
Procedure, shortened: as §1

ETV3L = biological target: T2, ETV3L (Homo sapiens, UniProt Q6ZN32 1-361)
T2 sequence: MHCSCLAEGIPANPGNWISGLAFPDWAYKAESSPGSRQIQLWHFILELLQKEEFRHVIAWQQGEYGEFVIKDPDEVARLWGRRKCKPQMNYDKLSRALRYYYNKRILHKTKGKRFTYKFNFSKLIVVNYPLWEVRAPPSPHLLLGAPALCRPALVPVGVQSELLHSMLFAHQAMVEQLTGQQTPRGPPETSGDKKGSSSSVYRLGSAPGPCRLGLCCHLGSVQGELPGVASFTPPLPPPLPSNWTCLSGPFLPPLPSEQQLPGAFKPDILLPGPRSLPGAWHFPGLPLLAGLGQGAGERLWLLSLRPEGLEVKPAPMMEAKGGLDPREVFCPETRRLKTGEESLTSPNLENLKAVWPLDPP
Procedure, shortened: as §1

ETS2 = biological target: T3, ETS2 (Homo sapiens, UniProt P15036 1-469)
T3 sequence: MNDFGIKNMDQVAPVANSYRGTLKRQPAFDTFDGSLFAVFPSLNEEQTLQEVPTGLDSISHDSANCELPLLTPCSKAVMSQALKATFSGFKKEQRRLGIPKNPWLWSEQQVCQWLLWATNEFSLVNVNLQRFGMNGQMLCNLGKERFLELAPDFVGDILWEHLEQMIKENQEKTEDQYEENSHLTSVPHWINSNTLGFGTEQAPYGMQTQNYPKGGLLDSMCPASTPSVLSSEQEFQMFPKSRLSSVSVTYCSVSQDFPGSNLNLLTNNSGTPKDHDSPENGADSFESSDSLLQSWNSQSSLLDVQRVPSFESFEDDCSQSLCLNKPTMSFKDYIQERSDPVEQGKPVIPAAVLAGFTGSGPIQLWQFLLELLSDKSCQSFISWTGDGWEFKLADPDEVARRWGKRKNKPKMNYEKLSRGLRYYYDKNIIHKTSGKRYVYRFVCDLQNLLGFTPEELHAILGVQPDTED
Procedure, shortened: as §1

SPDEF = biological target: T4, SPDEF (Homo sapiens, UniProt O95238 1-335)
T4 sequence: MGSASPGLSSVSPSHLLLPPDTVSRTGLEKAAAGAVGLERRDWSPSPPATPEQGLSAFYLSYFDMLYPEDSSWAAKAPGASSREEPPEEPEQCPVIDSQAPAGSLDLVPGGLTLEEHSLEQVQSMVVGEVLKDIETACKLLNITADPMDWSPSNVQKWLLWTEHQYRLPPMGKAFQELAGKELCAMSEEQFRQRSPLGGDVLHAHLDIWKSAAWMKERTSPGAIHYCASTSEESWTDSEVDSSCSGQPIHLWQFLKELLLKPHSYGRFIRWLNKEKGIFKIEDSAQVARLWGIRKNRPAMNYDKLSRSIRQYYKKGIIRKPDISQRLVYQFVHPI
Procedure, shortened: as §1

ETV7 = biological target: T5, ETV7 (Homo sapiens, UniProt Q9Y603 1-341)
T5 sequence: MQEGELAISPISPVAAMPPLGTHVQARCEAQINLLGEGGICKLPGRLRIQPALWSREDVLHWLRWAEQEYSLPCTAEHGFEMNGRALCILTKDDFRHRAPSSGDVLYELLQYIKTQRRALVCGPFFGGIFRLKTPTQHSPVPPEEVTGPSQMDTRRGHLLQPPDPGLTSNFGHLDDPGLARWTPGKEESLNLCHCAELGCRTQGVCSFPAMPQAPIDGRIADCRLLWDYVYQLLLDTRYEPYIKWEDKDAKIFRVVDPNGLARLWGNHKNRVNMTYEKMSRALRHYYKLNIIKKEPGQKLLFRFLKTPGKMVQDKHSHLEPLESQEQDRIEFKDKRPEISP
Procedure, shortened: as §1

ELF5 = biological target: T6, ELF5 (Homo sapiens, UniProt Q9UKW6-2 1-255)
T6 sequence: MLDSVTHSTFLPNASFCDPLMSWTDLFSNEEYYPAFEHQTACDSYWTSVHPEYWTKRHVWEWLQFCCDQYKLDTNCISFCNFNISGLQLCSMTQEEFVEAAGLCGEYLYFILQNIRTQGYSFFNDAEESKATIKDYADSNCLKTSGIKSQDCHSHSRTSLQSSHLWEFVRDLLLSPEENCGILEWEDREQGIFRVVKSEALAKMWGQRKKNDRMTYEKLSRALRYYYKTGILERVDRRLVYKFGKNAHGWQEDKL
Procedure, shortened: as §1

ETV3 = biological target: T7, ETV3 (Homo sapiens, UniProt P41162-2 1-143)
T7 sequence: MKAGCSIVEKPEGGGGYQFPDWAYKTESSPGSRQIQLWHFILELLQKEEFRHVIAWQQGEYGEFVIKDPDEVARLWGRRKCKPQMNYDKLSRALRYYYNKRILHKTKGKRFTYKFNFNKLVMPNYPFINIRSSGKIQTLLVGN
Procedure, shortened: as §1

ETV6 = ETV6 (Homo sapiens, UniProt P41212 1-452)
ETV6, sequence (P41212 whole entry): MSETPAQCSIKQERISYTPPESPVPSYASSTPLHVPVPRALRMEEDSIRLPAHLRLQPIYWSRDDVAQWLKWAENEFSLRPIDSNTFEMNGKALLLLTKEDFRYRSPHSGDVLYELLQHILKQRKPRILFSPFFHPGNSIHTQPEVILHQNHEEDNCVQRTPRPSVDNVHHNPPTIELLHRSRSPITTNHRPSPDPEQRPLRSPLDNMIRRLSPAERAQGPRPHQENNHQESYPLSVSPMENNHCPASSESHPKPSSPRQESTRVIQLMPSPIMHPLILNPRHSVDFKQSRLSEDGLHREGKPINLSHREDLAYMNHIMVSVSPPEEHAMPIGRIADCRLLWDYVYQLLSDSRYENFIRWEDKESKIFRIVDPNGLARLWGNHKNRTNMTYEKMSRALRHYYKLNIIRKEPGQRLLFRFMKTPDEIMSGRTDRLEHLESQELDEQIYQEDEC
Procedure, shortened: as §1

## TTAACG
ETV1
  binding signal: 1.19 fold enrichment (6-mer frequency, TF over GST control)
ERF
  binding signal: 1.15 fold enrichment (6-mer frequency, TF over GST control)
ETV3L
  binding signal: 1.17 fold enrichment (6-mer frequency, TF over GST control)
ETS2
  binding signal: 1.23 fold enrichment (6-mer frequency, TF over GST control)
SPDEF
  binding signal: 1.23 fold enrichment (6-mer frequency, TF over GST control)
ETV7
  binding signal: 1.13 fold enrichment (6-mer frequency, TF over GST control)
ELF5
  binding signal: 1.14 fold enrichment (6-mer frequency, TF over GST control)
ETV3
  binding signal: 1.16 fold enrichment (6-mer frequency, TF over GST control)
ETV6
  binding signal: 1.17 fold enrichment (6-mer frequency, TF over GST control)
